# Results taken from the supplement of paper PMC6331611.
# ± gives the standard deviation of the averaged measurements. In all, about 1,600 compounds were measured (“normalized growth (OD600, IQM-normalized) in LPM”: median about 1, lowest 2% from about 0.014 on). The sample holds the lowest values, similar compounds and a random draw of the others, so the mix is not that of the screen.
# System: Salmonella enterica serovar Typhimurium SL1344
# Experiment: normalized growth (OD600, IQM-normalized) in LPM (fraction of plate interquartile mean); higher = more bacterial growth (less inhibition)
# Conditions: LPM pH 5.8; 10 µM; 16 h
row,Structure (SMILES),normalized growth
1,CCN(CC)CCc1nc(-c2ccccc2)no1,0.956 ± 0.062
2,C[N+]1(C)[C@@H]2CC[C@H]1C[C@@H](OC(=O)C(O)c1ccccc1)C2 (stereo not given in full),0.976 ± 0.081
3,O=C(O)c1ccc(S(=O)(=O)N(Cl)Cl)cc1,0.999 ± 0.013
4,CO[C@H]1/C=C/O[C@@]2(C)Oc3c(C)c(O)c4c(O)c(c5c(nc6cc(C)ccn65)c4c3C2=O)NC(=O)/C(C)=C\C=C\[C@H](C)[C@H](O)[C@@H](C)[C@@H](O)[C@@H](C)[C@H](OC(C)=O)[C@@H]1C,0.0104 ± 0.00017
5,O=C(O)C[C@H](O)C[C@H](O)/C=C/c1c(C2CC2)nc2ccccc2c1-c1ccc(F)cc1,1.19 ± 0.13
6,CNC(=C[N+](=O)[O-])NCCSCc1csc(CN(C)C)n1,1.15 ± 0.28
7,CN1CC(=O)N2[C@H](c3ccc4c(c3)OCO4)c3[nH]c4ccccc4c3C[C@@H]2C1=O,1.19 ± 0.024
8,CCN(CC)CCOc1ccc(C(=C(Cl)c2ccccc2)c2ccccc2)cc1,1.07 ± 0.023
9,COc1cc(/C=C/C(=O)N2CCCCCCC2)cc(OC)c1OC,0.961 ± 0.025
10,OC[C@H]1O[C@H](O[C@H]2[C@H](O)[C@@H](O)C(O)O[C@@H]2CO)[C@H](O)[C@@H](O)[C@@H]1O (stereo not given in full),1.06 ± 0.12
11,CCN(CC)C(=O)c1cccnc1,1.14 ± 0.095
12,CN(C/C=C/c1ccccc1)Cc1cccc2ccccc12,0.885 ± 0.019
13,CC(=O)Nc1ncc([N+](=O)[O-])s1,0.899 ± 0.018
14,CC1(C)[C@H]2CC[C@]1(CS(=O)(=O)O)C(=O)C2=Cc1ccc(C=C2C(=O)[C@@]3(CS(=O)(=O)O)CC[C@@H]2C3(C)C)cc1,0.989 ± 0.073
15,Cc1oc(=O)oc1CN1CCN(c2cc3c(cc2F)c(=O)c(C(=O)O)c2n3C(C)S2)CC1 (stereo not given),0.00846 ± 7.6e-05
16,CC(O)(CC(=O)O)CC(=O)O,0.921 ± 0.018
17,CC(=O)OC/C=C(C)/C=C/C=C(C)/C=C/C1=C(C)CCCC1(C)C,0.905 ± 0.06
18,CC(C)(Oc1ccc(C(=O)c2ccc(Cl)cc2)cc1)C(=O)O,0.976 ± 0.024
19,Cl.N=C(N)NCCC[C@H](N)C(=O)O,1 ± 0.042
20,CS(=O)(=O)c1ccc([C@@H](O)[C@@H](CO)NC(=O)C(Cl)Cl)cc1,0.934 ± 0.078
21,CC1COc2c(N3CCN(C)CC3)c(F)cc3c(=O)c(C(=O)O)cn1c23 (stereo not given),0.0109 ± 0.00084
22,CCCCC(O)c1ccccc1 (stereo not given),0.984 ± 0.032

row,Structure (SMILES),normalized growth
1,CC(=O)[C@H]1CC[C@H]2[C@@H]3CC=C4C[C@@H](OC(=O)CCC(=O)O)CC[C@]4(C)[C@H]3CC[C@]12C,1.02 ± 0.027
2,Cc1nc(-c2ccc(OCC(C)C)c(C#N)c2)sc1C(=O)O,1.02 ± 0.038
3,CC1(C)[C@@H](O)CC[C@]2(C)[C@H]3C(=O)C=C4[C@@H]5C[C@@](C)(C(=O)O)CC[C@]5(C)CC[C@@]4(C)[C@]3(C)CC[C@@H]12,0.906 ± 0.073
4,N=C(N)NCC1COC2(CCCCC2)O1 (stereo not given),0.863 ± 0.015
5,CN(C)[C@@H]1C(O)=C(C(N)=O)C(=O)[C@@]2(O)C(O)=C3C(=O)c4c(O)cccc4[C@@](C)(O)[C@H]3[C@H](O)[C@@H]12,0.0138 ± 0.00025
6,CNCC[C@H](Oc1cccc2ccccc12)c1cccs1,1.05 ± 0.046
7,CO[C@H]1C[C@H](O[C@H]2[C@H](C)O[C@@H](O[C@@H]3/C(C)=C/C[C@@H]4C[C@@H](C[C@]5(C=C[C@H](C)[C@@H](C6CCCCC6)O5)O4)OC(=O)[C@@H]4C=C(C)[C@@H](O)[C@H]5OC/C(=C\C=C\[C@@H]3C)[C@]54O)C[C@@H]2OC)O[C@@H](C)[C@@H]1O,0.776 ± 0.03
8,CCCCCCCCCC(=O)N[C@@H](Cc1c[nH]c2ccccc12)C(=O)N[C@@H](CC(N)=O)C(=O)N[C@@H](CC(=O)O)C(=O)N[C@@H]1C(=O)NCC(=O)N[C@@H](CCCN)C(=O)N[C@@H](CC(=O)O)C(=O)N[C@H](C)C(=O)N[C@@H](CC(=O)O)C(=O)NCC(=O)N[C@H](CO)C(=O)N[C@@H]([C@H](C)CC(=O)O)C(=O)N[C@@H](CC(=O)c2ccccc2N)C(=O)O[C@@H]1C [DAPTOMYCIN (5 millimolar/DMSO)],1.02 ± 0.057
9,O=c1[nH]cc(F)c(=O)[nH]1,0.0109 ± 0.0049
10,CCC[C@@H]1C[C@@H](C(=O)N[C@@H]([C@H]2O[C@H](SC)[C@H](O)[C@@H](O)[C@H]2O)[C@@H](C)O)N(C)C1,1.096 ± 0.0085
11,CC(=O)NCCCS(=O)(=O)O,0.949 ± 0.11
12,COc1ccc(-c2cc(C(F)F)nn2-c2ccc(S(N)(=O)=O)cc2)cc1F,1.01 ± 0.035
13,CC=CC1=C(C(=O)O)N2C(=O)[C@@H](NC(=O)[C@H](N)c3ccc(O)cc3)[C@H]2SC1,1.04 ± 0.032
14,CO[C@@]1(NC(=O)CSCC#N)C(=O)N2C(C(=O)O)=C(CSc3nnnn3C)CS[C@@H]21,0.957 ± 0.052
15,C1CCN2C[C@@H]3C[C@@H](CN4CCCC[C@@H]34)[C@H]2C1,1.13 ± 0.04
16,CN1CCCN=C1COC(=O)C(O)(c1ccccc1)C1CCCCC1 (stereo not given),1.23 ± 0.026
17,CCn1cc(C(=O)O)c(=O)c2cc(F)c(N3CCNCC3)nc21,0.0514 ± 0.033
18,CCCCC(=O)N(Cc1ccc(-c2ccccc2-c2nnn[nH]2)cc1)[C@H](C(=O)O)C(C)C,0.845 ± 0.034
19,OCc1ccccc1O,1.05 ± 0.04
20,CC(=O)Nc1cccc(O)c1,1.02 ± 0.014
21,COC(=O)/C=C/C(=O)OC,1.42 ± 0.16
22,C[C@@H]1CN(c2c(F)c(N)c3c(=O)c(C(=O)O)cn(C4CC4)c3c2F)C[C@H](C)N1,0.0193 ± 0.0046

row,Structure (SMILES),normalized growth
1,CCCc1nc(C(C)(C)O)c(C(=O)OCc2oc(=O)oc2C)n1Cc1ccc(-c2ccccc2-c2nnn[nH]2)cc1,1.005 ± 0.0069
2,Nc1ncnc(Nc2ccc(Cl)cc2)n1,0.999 ± 0.071
3,CN1CCCC(n2nc(Cc3ccc(Cl)cc3)c3ccccc3c2=O)CC1 (stereo not given),1.04 ± 0.039
4,CC1=CC(=O)NS(=O)(=O)O1,0.928 ± 0.054
5,OC[C@@H](O)[C@@H](O)CO,0.975 ± 0.05
6,CC(C)(O)c1ccccc1CC[C@@H](SCC1(CC(=O)O)CC1)c1cccc(/C=C/c2ccc3ccc(Cl)cc3n2)c1,1 ± 0.023
7,C[C@]12CC[C@@H]3c4ccc(OC(=O)c5ccccc5)cc4CC[C@H]3[C@@H]1CC[C@@H]2O,0.779 ± 0.061
8,C=NC(C(=O)NC1C(=O)N2C1SC(C)(C)C2C(=O)O)c1ccccc1 (stereo not given),0.913 ± 0.058
9,O=c1[nH]c(=O)n([C@H]2C[C@H](O)[C@@H](CO)O2)cc1I,1.05 ± 0.026
10,N=C(N)c1ccc(N=NNc2ccc(C(=N)N)cc2)cc1,0.766 ± 0.035
11,Cc1cccc(C)c1NC(=O)c1ccccc1C(=O)O,1.15 ± 0.12
12,C[C@@H]1CC2C3C[C@H](F)C4=CC(=O)C=C[C@]4(C)[C@@]3(F)[C@@H](O)C[C@]2(C)[C@@]1(O)C(=O)COC(=O)C(C)(C)C (stereo not given in full),1.04 ± 0.12
13,CO[C@@]1(NC(=O)C(C(=O)O)c2ccc(O)cc2)C(=O)N2C(C(=O)O)=C(CSc3nnnn3C)CO[C@@H]21 (stereo not given in full),0.993 ± 0.045
14,C#C[C@]1(OC(C)=O)CC[C@H]2[C@@H]3CCC4=CC(=O)CC[C@@H]4[C@H]3CC[C@@]21C,1.14 ± 0.03
15,O=C1c2cccc(O)c2C(=O)c2c(O)cccc21,0.827 ± 0.05
16,C[C@H]1COc2c(N3CCN(C)CC3)c(F)cc3c(=O)c(C(=O)O)cn1c23,0.00833 ± 0.00037
17,CC(S)C(=O)NCC(=O)O (stereo not given),0.982 ± 0.071
18,CN(C)c1cc(NC(=O)CNC(C)(C)C)c(O)c2c1C[C@H]1C[C@H]3[C@H](N(C)C)C(O)=C(C(N)=O)C(=O)[C@@]3(O)C(O)=C1C2=O,0.962 ± 0.053
19,CCOC(=O)OC(C)OC1=C(C(=O)Nc2ccccn2)N(C)S(=O)(=O)c2ccccc21 (stereo not given),1.04 ± 0.05
20,CO/N=C(\C(=O)N[C@@H]1C(=O)N2C(C(=O)O)=C(COC(C)=O)CS[C@H]12)c1csc(N)n1,0.0479 ± 0.0089
21,C=C(NC(=O)C(=C)NC(=O)c1csc(C2=N[C@@H]3c4csc(n4)[C@H]4NC(=O)c5csc(n5)[C@H]([C@](C)(O)[C@@H](C)O)NC(=O)[C@H]5CSC(=N5)/C(=C/C)NC(=O)[C@H]([C@@H](C)O)NC(=O)c5csc(n5)[C@]3(CC2)NC(=O)[C@H](C)NC(=O)C(=C)NC(=O)[C@H](C)NC(=O)[C@H]([C@@H](C)CC)N[C@@H]2C=Cc3c([C@H](C)O)cc(nc3[C@H]2O)C(=O)O[C@@H]4C)n1)C(N)=O,1 ± 0.09
22,O=S(=O)(O)CCSSCCS(=O)(=O)O,1.02 ± 0.069

row,Structure (SMILES),normalized growth
1,C=CC1=C(C(=O)O)N2C(=O)[C@@H](NC(=O)/C(=N\O)c3csc(N)n3)[C@H]2SC1,0.0112 ± 0.00049
2,CCOC(=O)CCC(=O)O[C@H]1[C@H](O[C@@H]2[C@@H](C)[C@H](O[C@H]3C[C@@](C)(OC)[C@@H](O)[C@H](C)O3)[C@@H](C)C(=O)O[C@H](CC)[C@@](C)(O)[C@H](O)[C@@H](C)C(=O)[C@H](C)C[C@@]2(C)O)O[C@H](C)C[C@@H]1N(C)C,1.14 ± 0.045
3,CN(C)[C@@H]1C(O)=C(C(N)=O)C(=O)[C@@]2(O)C(O)=C3C(=O)c4c(O)ccc(Cl)c4[C@@](C)(O)[C@H]3C[C@@H]12,0.0113 ± 0.00051
4,Cc1ccc(Nc2c(F)cccc2Cl)c(CC(=O)O)c1,1.11 ± 0.053
5,O=C(O)P(=O)(O)O,0.953 ± 0.027
6,Cc1c(Nc2ncccc2C(=O)O)cccc1C(F)(F)F,1.04 ± 0.041
7,CC(=O)N(CC(O)CO)c1c(I)c(C(=O)NCCO)c(I)c(C(=O)NCC(O)CO)c1I (stereo not given),1.05 ± 0.036
8,C=C(C)[C@H]1CC=C(C)CC1,0.978 ± 0.024
9,O=C(O)CN(CCN(CC(=O)O)CC(=O)O)CC(=O)O.[Na+].[Na+].[Na+],0.0403 ± 0.013
10,CO/N=C1\CN(c2nc3c(cc2F)c(=O)c(C(=O)O)cn3C2CC2)CC1CN (stereo not given),0.0206 ± 0.00035
11,CC1(C)S[C@@H]2[C@H](NC(=O)[C@H](C(=O)O)c3ccsc3)C(=O)N2[C@H]1C(=O)O,1.01 ± 0.022
12,CC(=O)OCC(=O)[C@@]1(O)[C@@H](C)C[C@H]2[C@@H]3CCC4=CC(=O)C=C[C@]4(C)[C@@]3(F)[C@@H](O)C[C@@]21C,1.01 ± 0.033
13,CCCCCNC(=N)N/N=C/c1c[nH]c2ccc(OC)cc12,1.09 ± 0.12
14,C=CCCCCCCCCC(=O)[O-].C=CCCCCCCCCC(=O)[O-].[Zn+2],1.15 ± 0.041
15,C=C1c2cccc(O)c2C(=O)C2=C(O)[C@]3(O)C(=O)C(C(N)=O)=C(O)[C@@H](N(C)C)[C@@H]3[C@@H](O)[C@H]12,0.0154 ± 0.00028
16,O=C(N[C@H](CO)[C@H](O)c1ccc([N+](=O)[O-])cc1)C(Cl)Cl,0.0146 ± 0.00075
17,C[C@H]1COc2c(C3(N)CC3)c(F)cc3c(=O)c(C(=O)O)cn1c23,0.008373 ± 7.5e-05
18,CCNC(=O)/C=C/c1cccc(Br)c1,1.08 ± 0.035
19,CCC(=O)OCC(=O)[C@@]1(OC(=O)CC)[C@@H](C)C[C@H]2[C@@H]3CCC4=CC(=O)C=C[C@]4(C)[C@@]3(F)[C@@H](O)C[C@@]21C,1.06 ± 0.047
